RXFP1 ag: qHTS Assay for Agonists of the Relaxin Receptor RXFP1; Potency, µM (doses to about 57.5 µM), usual class: activators; 0.3% of 370,000 active; AID 2676, 2010; HEK293T-RXFP1 cAMP TR-FRET, 30 min; response scale: percent of porcine relaxin response, buffer zero; Relaxin receptor 1 (Homo sapiens), Q9HBX9; active means well fitted activation curve with a large enough effect; inconclusive means small, poorly fitted or top-dose-only effect; further: nearly all actives have a fitted effect of over 60% in size
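cAMP rise read by TR-FRET after 30 min, 37C compound exposure (up to 58 uM) in RXFP1-transfected HEK293 cells with Ro 20174 present. EC50 from Hill-equation fits, with 29 nM porcine relaxin as 100% and buffer as basal.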
TRPV1 potentiator: HTS Assay for Compounds that Act as Potentiators of the Vanilloid Receptor 1; potentiation, % at 8.33 µM; 0.02% of 320,000 active; TRPV1-expressing cells, Fluo-8 calcium influx, capsaicin EC20 potentiation; Transient receptor potential cation channel subfamily V member 1 (Homo sapiens), Q8NER1; in the data active means potentiation above about 80%; inconclusive means between about 30% and that limit
Target sequence (Q8NER1 whole entry, looked up): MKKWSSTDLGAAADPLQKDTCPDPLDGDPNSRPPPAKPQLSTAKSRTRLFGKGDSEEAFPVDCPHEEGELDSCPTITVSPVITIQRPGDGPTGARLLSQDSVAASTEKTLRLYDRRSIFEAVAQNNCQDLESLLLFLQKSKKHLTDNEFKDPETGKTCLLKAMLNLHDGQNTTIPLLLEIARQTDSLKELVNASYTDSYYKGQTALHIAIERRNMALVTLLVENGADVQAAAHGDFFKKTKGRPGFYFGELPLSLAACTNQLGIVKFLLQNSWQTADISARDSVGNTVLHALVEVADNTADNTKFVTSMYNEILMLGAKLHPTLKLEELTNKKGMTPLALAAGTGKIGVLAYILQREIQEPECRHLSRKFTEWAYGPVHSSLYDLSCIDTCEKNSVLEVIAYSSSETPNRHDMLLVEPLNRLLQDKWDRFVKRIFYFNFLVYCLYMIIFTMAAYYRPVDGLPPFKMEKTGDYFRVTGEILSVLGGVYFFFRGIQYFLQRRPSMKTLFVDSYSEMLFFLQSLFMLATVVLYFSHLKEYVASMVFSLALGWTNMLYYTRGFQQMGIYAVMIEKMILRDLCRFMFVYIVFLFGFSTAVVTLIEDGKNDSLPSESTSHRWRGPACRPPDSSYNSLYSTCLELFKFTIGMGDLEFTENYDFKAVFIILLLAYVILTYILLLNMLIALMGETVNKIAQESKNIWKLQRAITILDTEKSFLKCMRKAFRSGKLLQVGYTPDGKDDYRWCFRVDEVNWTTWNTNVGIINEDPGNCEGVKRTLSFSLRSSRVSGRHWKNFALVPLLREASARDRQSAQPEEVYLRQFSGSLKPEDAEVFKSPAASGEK
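TRPV1-expressing cells were cultured overnight at 35.5C and loaded with Fluo-8 calcium dye for 40 to 90 min at room temperature. After a 10 s baseline, compound was added and calcium influx was read kinetically for 3 min (ex 480/em 520 nm).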
RXFP1 antagonist: qHTS Assay for Antagonists of the Relaxin Receptor RXFP1; Relaxin receptor 1 (Homo sapiens), Q9HBX9; HEK293-RXFP1, relaxin-stimulated cAMP HTRF, 30 min; hits give low values; activity change, negative = inhibition, % at 57.5 µM; 0.59% of 350,000 active;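 active means activity change of -60% or lower, but not beyond a set lower limit; inconclusive means change between -60% and -40%, or beyond the set limit; inactive means change above -40%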
gsp antagonist: qHTS for Antagonists of gsp, the Etiologic Mutation Responsible for Fibrous Dysplasia/McCune-Albright Syndrome: qHTS | gsp-mutant cells, cAMP HTRF, 30 min | AID 624288, 2012 | 0.4% of 340,000 active | Potency, µM (highest dose often 76.9 µM), usual class: inhibitors; calls by dose curve; cell line not stated here;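 further: intracellular cAMP measured with PDE inhibitor Ro 20-1724 present during compound exposure; nearly all actives have a fitted effect of over 65% in size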
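HTRF cAMP read-out (cAMP-d2 plus anti-cAMP antibody-K in lysis buffer, 30 min RT). Before lysis, cells are exposed to compounds with […] for 30 min at 37C in DPBS containing Ca/Mg, BSA and Tween 20.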
gsp ag: qHTS for Agonist of gsp, the Etiologic Mutation Responsible for Fibrous Dysplasia/McCune-Albright Syndrome: qHTS. gsp mutant cells, cAMP HTRF, 30 min. Potency, µM (top dose mostly 76.9 µM), hits mostly activators. 0.13% of 340,000 active. AID 624287, 2012; active means well fitted activation curve with a large enough effect; inconclusive means small, poorly fitted or top-dose-only effect, or another doubt; inactive means no such curve, though single readings can be large or run the other way; cell line not stated here;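 further: phosphodiesterase inhibitor Ro 20-1724 added with compounds to block cAMP breakdown; nearly all actives have a fitted effect of over 60% in size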
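Cells in DMEM/10% FBS with G418 were pretreated with compounds in DMSO plus […] (300 uM stock) for 30 min at 37C. cAMP was measured by HTRF (cAMP-d2 plus anti-cAMP antibody-K) after 30 min at room temperature.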
TRPV1 agonist: HTS Assay for Compounds that Act as Agonists of the Vanilloid Receptor 1. Transient receptor potential cation channel subfamily V member 1 (Homo sapiens), Q8NER1. TRPV1-expressing cells, Fluo-8 calcium influx, agonist mode. activation, % at 8.33 µM. 0.19% of 320,000 active. AID 540275, 2011; in the data active means activation above about 80%; inconclusive means between about 30% and that limit
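TRPV1-expressing cells were cultured overnight at 35.5C and loaded with Fluo-8 calcium dye for 40 to 90 min at room temperature. After a 10 s baseline, compound was added and calcium influx was read kinetically for 3 min (ex 480/em 520 nm).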
Large screens that a line does not name were inactive. Hits are enriched below; roughly 1.1% of the tested compounds scored in any of these assays.

COc1cc(/C=C2/SC(=O)NC2=O)ccc1Oc1ccc([N+](=O)[O-])cc1[N+](=O)[O-]	gsp antagonist 25µM, gsp ag inconclusive
CC(C)(C)c1ccc(/C=C/C(=O)N2CCCCC2)cc1	gsp antagonist inconclusive, TRPV1 agonist 94
Cn1c(=O)c(=O)n(C)c2cc(S(=O)(=O)N3CCC(Cc4ccccc4)CC3)ccc21	none
CCC(=O)N1c2ccc(S(=O)(=O)N3CCN(c4ccc([N+](=O)[O-])cc4)CC3)cc2CC1C (stereo not given)	none
CC(C)c1ccc(N=Cc2c(O)c3ccccc3oc2=O)cc1	gsp ag inconclusive, TRPV1 agonist 83
NC(=S)n1[nH]c(-c2ccc([N+](=O)[O-])cc2)c(N=Nc2cccc(Cl)c2)c1=O	gsp antagonist 25µM
COc1nc(C)nc2c1sc1nc3c(cc12)COC(C)(C)C3	none
CN(C)NC(=S)NC1(C)CCS(=O)(=O)C1 (stereo not given)	none
Cc1cccc(CS(=O)(=O)c2cn(CC(=O)N3CCOCC3)c3ccccc23)c1	none
CCC(Cc1ccccc1)NC(=O)Cn1cccc1C(=O)c1ccccc1 (stereo not given)	RXFP1 antagonist -114
Clc1ccc(Cl)c(OCCCCNCc2ccccc2)c1	none
CCOC(=O)[C@H]1[C@H]2COc3ccc(Cl)cc3[C@@H]2N2C(=O)c3ccc(Cl)cc3NC(=O)[C@@]12C	gsp ag inconclusive, TRPV1 agonist 87.2 (no result: RXFP1 antagonist)
CCC(C)c1ccc(N(CC(=O)NC(C)(C)C)C(=O)CNC(=O)c2cccs2)cc1 (stereo not given)	none
COc1ccc(C(C)NC(=O)c2ccncc2)cc1OC (stereo not given)	gsp ag inconclusive
COC(=O)c1[nH]c2ccc(C)cc2c1NC(=O)CCN1CCN(C2CCCCC2)CC1	none (no result: RXFP1 antagonist, gsp antagonist, gsp ag)
Cc1cccc(C(C)n2nnc3ccccc32)c1O (stereo not given)	TRPV1 potentiator 85.7 (no result: RXFP1 antagonist, gsp ag)
Cc1sccc1Br	none (no result: RXFP1 ag, TRPV1 potentiator, gsp antagonist, gsp ag, TRPV1 agonist)
C[C@H](NC(=O)OC(C)(C)C)c1nnc(SCC(=O)Nc2cccc(Cl)c2)o1	none
O=C(CCCn1c(=S)[nH]c2ccsc2c1=O)NCCc1ccccc1	RXFP1 antagonist -94, gsp ag inconclusive
O=C(NC1CCS(=O)(=O)C1)/C(=C/c1ccco1)NC(=O)c1ccccc1 (stereo not given)	RXFP1 antagonist -72, gsp ag inconclusive
COc1cccc(CNC(=O)CCn2ccc3cc(S(=O)(=O)N4CCCC4)ccc32)c1	TRPV1 agonist 89.2
Cc1ccc(N2CCN(Cc3nnc(-c4ccc5c(c4)OCO5)o3)CC2)c(C)c1	none (no result: TRPV1 potentiator, gsp antagonist, gsp ag, TRPV1 agonist)
CCOC(=O)c1c(-c2ccccc2)c[nH]c1C	RXFP1 antagonist -88 (no result: RXFP1 ag, TRPV1 potentiator, TRPV1 agonist)
O=C1c2ccccc2NC(c2cnc3ccccc3n2)N1O (stereo not given)	gsp ag 22µM
Cc1cc(C)n(-c2nc(NCCCN(C)C)c3c4c(sc3n2)COC(C)(C)C4)n1	none
Cc1ccc(N2CCN(S(=O)(=O)N3CCCCC3)CC2)c(C)c1	RXFP1 antagonist -70, TRPV1 agonist inconclusive
CC/C=C(\C(=O)N[C@H]1C(=O)N2C(C(=O)OCOC(=O)C(C)(C)C)=C(COC(N)=O)CS[C@H]12)c1csc(N)n1	none (no result: RXFP1 ag, TRPV1 potentiator, gsp antagonist, gsp ag, TRPV1 agonist)
CN(C)c1ccc(/C=C/C(=O)c2cccc(Br)c2)cc1	TRPV1 agonist 87
C=C1N(C)c2cc([N+](=O)[O-])c(N)cc2C1(C)C	RXFP1 antagonist -71.0, gsp antagonist 28.2µM
Cc1ccccc1CS(=O)(=O)c1nnc([C@H](CC(C)C)NC(=O)OC(C)(C)C)o1	none
Cc1ccc(C)c2c(N)c3c(nc12)CCCCC3 (tested in a mixture with another compound)	none
Cc1cccc(N2CCN(C(=O)CCS(=O)(=O)c3ccc4c(c3)NC(=O)CO4)CC2)c1C	gsp antagonist 31.6µM, TRPV1 agonist inconclusive
CCOC(=O)c1ccc(NC(=O)NCCc2ccccc2OC)cc1	TRPV1 agonist inconclusive

From PubChem
